Data published in PubChem BioAssay.
Activity calls are given as the source filed them. Unless noted, how the calls were made is not given here.

How the values were obtained:
[1] = A549 cell viability effects, profiling panel, calcein-AM fluorescence, 48 h, basal (AID 1162); conditions: higher = more signal; further: test concentration not given here
[2] = adipocyte viability effects, profiling panel, cell-based, 3T3-L1 adipocytes, calcein-AM fluorescence, 48 h, basal (AID 1163); conditions: 3T3-L1 adipocytes viability, higher = more signal; further: test concentration not given here
[3] = HepG2 cell viability effects, profiling panel, calcein-AM fluorescence, 48 h, basal (AID 1164); conditions: higher = more signal; further: test concentration not given here
[4] = MM1S cell viability effects, profiling panel, calcein-AM fluorescence, 48 h, basal (AID 1165); conditions: higher = more signal;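 further: viability of MM1S multiple myeloma cells under basal unstimulated conditions; test concentration not given here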
[5] = basal RPMI8226 viability, no added stimulus, profiling panel, cell-based, calcein-AM fluorescence, 48 h, PK04 Diversity Set (AID 1166); conditions: RPMI8226 myeloma viability, higher = more signal;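 further: cells grown under basal conditions without added stimulus; test concentration not given here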
[6] = basal HepG2 mitochondrial membrane potential changes, profiling panel, cell-based, JC-1 fluorescence, 24 h, 100 nL compound (AID 1167); conditions: higher = more signal; further: test concentration not given here
[7] = basal 3T3-L1 adipocyte mitochondrial potential changes, profiling panel, cell-based, JC-1 fluorescence, 3T3-L1 adipocytes, 24 h, 100 nL compound (AID 1168); conditions: JC-1 mitochondrial fluorescence, higher = more signal, called active from +8 up or from −8 down; further: test concentration not given here
[8] = basal RPMI8226 mitochondrial membrane potential changes, profiling panel, cell-based, JC-1 fluorescence, 24 h, 100 nL compound (AID 1169); conditions: RPMI8226 myeloma, JC-1 mitochondrial potential fluorescence, higher = more signal; further: test concentration not given here
[9] = basal MM1S mitochondrial membrane potential changes, profiling panel, cell-based, JC-1 fluorescence, 24 h, 100 nL compound (AID 1170); conditions: higher = more signal; further: test concentration not given here
[10] = A549 lung cancer cell viability effects, profiling panel, resazurin fluorescence, 24 h, PK04 Diversity Set (AID 1171); conditions: higher = more signal, called active from +8 up or from −8 down; further: test concentration not given here
[11] = HepG2 liver cancer cell viability effects, profiling panel, resazurin fluorescence, 24 h, PK04 Diversity Set (AID 1172); conditions: higher = more signal; further: test concentration not given here
[12] = basal S. cerevisiae growth modulation, no modifier, primary screen, OD600, strain BY4716, 24 h, basal condition (AID 1173); conditions: OD600, 24 h, higher = more signal, called active from +8 up or from −8 down
[13] = MM1S myeloma cell viability, profiling panel, resazurin fluorescence, basal, 24 h, PK04 Diversity Set (AID 1174); conditions: higher = more signal, called active from +8 up or from −8 down;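 further: MM1S multiple myeloma cell line; test concentration not given here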
[14] = biological target: Dihydroorotate dehydrogenase (quinone), mitochondrial (Plasmodium falciparum (isolate 3D7)) (UniProt Q08210); assay: PfDHODH enzyme inhibitors, primary screen, biochemical, C-terminal His tag, absorbance 600 nm (AID 1175); conditions: DCIP absorbance 600 nm, higher = more signal, called active from +8 up or from −8 down;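 further: recombinant parasite enzyme with a five histidine tag at its C terminus; test concentration not given here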
Sequence of Dihydroorotate dehydrogenase (quinone), mitochondrial (Plasmodium falciparum (isolate 3D7)) (Q08210 whole entry, looked up): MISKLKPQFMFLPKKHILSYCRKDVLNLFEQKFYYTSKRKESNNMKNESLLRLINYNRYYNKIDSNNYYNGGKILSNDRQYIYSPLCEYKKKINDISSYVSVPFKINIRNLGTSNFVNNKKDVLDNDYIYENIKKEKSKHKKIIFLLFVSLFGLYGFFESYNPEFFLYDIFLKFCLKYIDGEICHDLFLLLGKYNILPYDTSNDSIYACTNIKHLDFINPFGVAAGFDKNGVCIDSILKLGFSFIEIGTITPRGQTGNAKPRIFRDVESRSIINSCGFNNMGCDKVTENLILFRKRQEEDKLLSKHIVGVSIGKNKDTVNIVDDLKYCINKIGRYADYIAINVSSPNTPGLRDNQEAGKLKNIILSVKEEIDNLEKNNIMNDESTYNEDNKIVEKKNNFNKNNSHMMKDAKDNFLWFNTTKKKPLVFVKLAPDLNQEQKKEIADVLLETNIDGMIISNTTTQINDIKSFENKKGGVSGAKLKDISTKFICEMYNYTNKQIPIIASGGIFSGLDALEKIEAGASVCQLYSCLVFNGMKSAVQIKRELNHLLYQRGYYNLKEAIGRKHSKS

[15] = P. aeruginosa biofilm formation inhibitors, primary screen, strain PAO1, LB-PBS medium, absorbance 600 nm (AID 1176); further: test concentration not given here; conditions: P. aeruginosa PAO1 growth/biofilm, A600, 12 h; higher = more signal
[16] = S. cerevisiae RM11-1a growth modifiers, primary screen, strain RM11-1a, OD600, basal, 24 h (AID 1177); conditions: OD600, 24 h, higher = more signal, called active from +8 up or from −8 down;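 further: cultures grown under basal conditions with no added stressor; test concentration not given here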
[17] = E. coli acrAB mutant growth effects, primary screen, E. coli filamentation inducers, strain DRC39, OD650, 24 h (AID 1178); conditions: higher = more signal, called active from +8 up or from −8 down;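 further: growth measured as culture turbidity by optical density at 650 nm; test concentration not given here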
[18] = E. coli acrAB mutant growth effects, primary screen, E. coli filamentation inducers, strain DRC39, OD650, 48 h (AID 1179);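 further: screen aims at cell division blockers that make cells filament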; conditions: E. coli DRC39 delta-acrAB growth, higher = more signal, called active from +8 up or from −8 down
[19] = RPMI8226 myeloma cell viability, profiling panel, resazurin fluorescence, basal, 24 h, PK04 Diversity Set (AID 1180); conditions: higher = more signal;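 further: RPMI8826 multiple myeloma cell line at 5000 cells per well; test concentration not given here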
[20] = biological target: E3 ubiquitin-protein ligase XIAP (Homo sapiens) (UniProt P98170); assay: XIAP binders, primary screen, biophysical, small-molecule microarray, fluorescence 635 nm (AID 1181); conditions: small-molecule microarray binding, higher = more signal;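 further: score merges 667 nm emission and signal to noise over triplicate slides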
Sequence of E3 ubiquitin-protein ligase XIAP (Homo sapiens) (P98170 whole entry, looked up): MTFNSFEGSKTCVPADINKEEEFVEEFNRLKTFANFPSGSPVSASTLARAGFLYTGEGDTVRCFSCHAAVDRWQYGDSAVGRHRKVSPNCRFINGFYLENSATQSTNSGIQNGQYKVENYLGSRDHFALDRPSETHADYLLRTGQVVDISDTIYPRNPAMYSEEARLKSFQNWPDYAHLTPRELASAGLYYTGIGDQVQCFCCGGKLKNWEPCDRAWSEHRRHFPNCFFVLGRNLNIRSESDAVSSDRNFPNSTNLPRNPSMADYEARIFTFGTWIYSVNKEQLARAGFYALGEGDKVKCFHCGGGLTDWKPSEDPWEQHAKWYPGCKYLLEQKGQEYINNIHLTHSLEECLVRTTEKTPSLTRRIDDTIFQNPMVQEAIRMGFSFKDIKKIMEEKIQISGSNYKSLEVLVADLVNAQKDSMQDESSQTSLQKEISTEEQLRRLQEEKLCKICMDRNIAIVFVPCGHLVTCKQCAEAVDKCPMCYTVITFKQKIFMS

Structure (SMILES) | z-score [1] | z-score [2] | z-score [3] | z-score [4] | z-score [5] | z-score [6] | z-score [7] | z-score [8] | z-score [9] | z-score [10] | z-score [11] | z-score [12] | z-score [13] | composite z-score [14] | z-score [15] | z-score [16] | z-score [17] | z-score [18] | z-score [19] | composite z-score [20]
COc1ccc(C(O)C2C=CC3C(=O)NC(=O)C3N2Nc2ccccn2)cc1OCc1ccccc1 (stereo not given) | -1.11 | 0.119 | 0.222 | -0.042 | -1.22 | -1 | -0.479 (inactive) | -0.879 | 0.607 | -0.404 (inactive) | -0.8 | 0.481 (inactive) | -0.581 (inactive) | 1.58 (inactive) | 1.48 (inactive) | 0.18 (inactive) | -0.855 (inactive) | 0.145 (inactive) | -1.87 | 0.578
COc1ccc(C#Cc2ccc3c(c2)[C@]2(C(=O)N3)[C@H](C(=O)NC[C@H](O)c3ccccc3)[C@H]3C(=O)O[C@H](c4ccccc4)[C@H](c4ccccc4)N3[C@@H]2c2ccc(OCCO)cc2)cc1 | 0.415 | 1.17 | -0.425 | -1.82 | -1.07 | -1.51 | 2.53 (inactive) | -1.04 | -0.733 | -0.171 (inactive) | -1.07 | 2.22 (inactive) | -1.16 (inactive) | -0.0157 (inactive) | 2.55 (inactive) | 2.97 (inactive) | -0.34 (inactive) | -0.151 (inactive) | -1.47 | -0.125
CCOC(=O)[C@H]1C[C@H]2O[C@@]23C[C@H]1C(=O)N1CCCC1[C@@H]3O[Si](C)(C)C(C)(C)C (stereo not given in full) | -0.486 | 0.729 | -0.154 | -0.337 | -0.5 | -0.625 | -0.166 (inactive) | -0.366 | 0.193 | -0.456 (inactive) | -0.332 | -4.67 (inactive) | -0.88 (inactive) | -0.17 (inactive) | 0.367 (inactive) | -0.521 (inactive) | -0.205 (inactive) | -0.595 (inactive) | 0.0096 | -0.083
CCOC(=O)C[C@H]1[C@H](OC(=O)c2ccccc2-c2ccccc2)[C@@H](NC(=O)Cc2ccc(OC)cc2)c2cc(OCCCO)ccc2N1C(=O)c1ccccc1 | 0.369 | -0.8 | 0.41 | -0.0609 | 0.0629 | 0.915 | 0.0962 (inactive) | -0.0457 | 0.213 | 0.407 (inactive) | -0.532 | 0.728 (inactive) | -0.275 (inactive) | 0.542 (inactive) | -0.0461 (inactive) | 0.799 (inactive) | -0.672 (inactive) | -0.79 (inactive) | -0.155 | 0.123
CCCCCCc1nc(CCCc2cc3c(c(CCCCCC)n2)[Si](C(C)C)(C(C)C)OC3)cc2c1[Si](C(C)C)(C(C)C)OC2 | -2.42 | 1.78 | -1.47 | -3.28 | -4.35 | 0.535 | 0.705 (inactive) | -1.1 | -0.553 | 1.75 (inactive) | -0.0097 | -0.528 (inactive) | 0.129 (inactive) | -2.32 (inactive) | 0.374 (inactive) | 0.539 (inactive) | -0.214 (inactive) | -0.728 (inactive) | -0.655 | -0.0829
CN(C)C(=O)[C@]1(CCC(=O)OC(C)(C)C)N=C(c2ccc(OCCCO)cc2)O[C@@H]1c1ccccc1N=[N+]=[N-] | 0.0413 | 0.473 | 0.333 | -0.629 | 0.0141 | 2.25 | 2.52 (inactive) | -0.568 | -0.325 | 1.84 (inactive) | 1.49 | 0.192 (inactive) | -0.556 (inactive) | 0.565 (inactive) | -0.758 (inactive) | 1.61 (inactive) | 0.752 (inactive) | 0.701 (inactive) | 0.407 | 0.0317
COc1ccc(CCNC(=O)[C@@]2(c3ccc([N+](=O)[O-])cc3)CC(=O)N(CC34CC5CC(CC(C5)C3)C4)[C@@H]2c2ccc(CO)cc2)cc1 | -2.36 | 0.369 | -1.88 | -2.98 | -4.23 | 1.23 | -0.626 (inactive) | -0.857 | -0.452 | -2.29 (inactive) | -1.86 | -0.125 (inactive) | -2.58 (inactive) | 0.682 (inactive) | 1.61 (inactive) | 0.526 (inactive) | -0.226 (inactive) | -0.281 (inactive) | -2.81 | 0.0073
C=CCOC(=O)[C@H]1[C@@H]2C(=O)O[C@@H](c3ccccc3)[C@@H](c3ccccc3)N2[C@@H](c2ccc(OCCOC(=O)[C@@H]3C[C@@H]4C(=O)N5CCC[C@H]5C(=O)N4[C@@H]3c3ccc(O)cc3)cc2)[C@]12C(=O)Nc1ccccc12 | 0.924 | 0.038 | -0.139 | 0.603 | 0.876 | -1.42 | 1.74 (inactive) | -0.212 | -0.786 | 0.362 (inactive) | 0.196 | 0.865 (inactive) | 0.841 (inactive) | -0.379 (inactive) | 0.957 (inactive) | 2.73 (inactive) | 0.468 (inactive) | 0.971 (inactive) | 1.71 | 0.224
